Reference: publication PMC5540273 (PLoS ONE, 2017)

Legend:
Conditions in all cases: concentration: 1 μM, replicates: in singlicate; n = 1
WNK4 = test system: WNK4
YANK1 = test system: T1, YANK1
T1 construct: gene STK32A

YANK2 = test system: T2, YANK2
T2 construct: gene STK32B

YANK3 = test system: T3, YANK3
T3 construct: gene STK32C

YES = test system: T4, YES
T4 construct: gene YES1

YSK1 = test system: T5, YSK1
T5 construct: gene STK25

YSK4 = test system: T6, YSK4
T6 construct: gene MAP3K19

ZAK = test system: ZAK
ZAP70 = test system: ZAP70
p38-alpha = test system: T7, p38-alpha
T7 construct: gene MAPK14

p38-beta = test system: T8, p38-beta
T8 construct: gene MAPK11

p38-delta = test system: p38-delta
p38-gamma = test system: T9, p38-gamma
T9 construct: gene MAPK12
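Further: KINOMEscan kinase panel screen.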

Structure (SMILES) | %Inh (WNK4) | %Inh (YANK1) | %Inh (YANK2) | %Inh (YANK3) | %Inh (YES) | %Inh (YSK1) | %Inh (YSK4) | %Inh (ZAK) | %Inh (ZAP70) | %Inh (p38-alpha) | %Inh (p38-beta) | %Inh (p38-delta) | %Inh (p38-gamma)
CN1c2ccc(-c3ccc(C(=O)NCCO)cc3)cc2-c2[nH]ncc2S1(=O)=O | 0% | 0% | 0% | 0% | 12% | 13% | 8% | 20% | 0% | 0% | 4% | 9% | 10%
COc1cc2ncnc(Nc3ccc(OCc4ccccc4Br)c(Cl)c3)c2cc1OC.Cl [GI261590] | 52% | 0% | 0% | 21% | 31% | 0% | 33% | 33% | 19% | 63% | 0% | 54% | 0%
COC(=O)c1cccc(NC(=O)NCCNc2ccnc(Nc3ccc(F)cc3)n2)c1 [GSK1379883] | 36% | 0% | 20% | 0% | 14% | 14% | 8% | 0% | 0% | 3% | 0% | 40% | 0%
CSc1ccc(NC2=C(c3ccccc3Cl)C(=O)NC2=O)cc1 [SB-342411] | 0% | 12% | 0% | 9% | 9% | 60% | 0% | 20% | 0% | 0% | 0% | 0% | 35%
COC(=O)c1c(-c2ccccc2)c2cc(Cl)ccc2c(=O)n1Cc1ccc(S(C)(=O)=O)cc1 | 27% | 0% | 15% | 0% | 0% | 0% | 2% | 5% | 0% | 17% | 0% | 21% | 23%
CC(=O)Nc1n[nH]c2ncc(-c3ccccc3)cc12 [SB-548492] | 30% | 0% | 0% | 0% | 0% | 0% | 31% | 31% | 0% | 4% | 11% | 3% | 20%
Fc1cccc(COc2ccc(Nc3ncnc4nn5ccccc5c34)cc2Cl)c1 [GW689066] | 23% | 0% | 0% | 6% | 13% | 1% | 3% | 4% | 0% | 11% | 0% | 25% | 0%
Oc1ccc2ncnc(Nc3ccc(OCc4ccccc4)cc3)c2c1 [GI262866] | 14% | 0% | 0% | 15% | 0% | 0% | 7% | 18% | 0% | 0% | 0% | 36% | 0%
Cc1cc(N2CCC(NS(=O)(=O)c3ccc(F)cc3)CC2)nc(Nc2cccc(C#N)c2)n1.O=C(O)C(F)(F)F [GSK1653537] | 0% | 2% | 1% | 29% | 0% | 22% | 0% | 0% | 0% | 0% | 0% | 8% | 0%
CNc1nccc(-c2c(-c3ccc(F)cc3)ncn2CCCN2CCOCC2)n1 [SB-222516] | 0% | 0% | 0% | 0% | 0% | 0% | 7% | 6% | 5% | 13% | 15% | 0% | 4%
Clc1ccc(-c2cc(-c3c[nH]nc3-c3ccccn3)ccn2)cc1 [GW681251] | 0% | 0% | 0% | 0% | 0% | 0% | 0% | 14% | 47% | 45% | 0% | 25% | 0%
O=C(Nc1ccccc1)Nc1ccc(Oc2ccc3nccn3n2)cc1 | 0% | 0% | 0% | 0% | 11% | 0% | 0% | 4% | 0% | 0% | 0% | 2% | 30%
Cl.Cn1ccc(-c2cccc(Nc3ccnc4cc(-c5nccs5)ccc34)c2)n1 [GW525701] | 66% | 0% | 10% | 0% | 21% | 17% | 41% | 0% | 74% | 9% | 0% | 23% | 14%
Clc1cc(Nc2ncnc3cc[nH]c23)ccc1OCc1ccccn1 | 25% | 12% | 3% | 51% | 0% | 0% | 34% | 18% | 0% | 18% | 26% | 37% | 22%
Clc1cccc(-c2nc(Nc3ccncc3)c3ccccc3n2)c1 [GW873004] | 0% | 0% | 0% | 0% | 34% | 0% | 0% | 0% | 0% | 0% | 0% | 17% | 0%
CC(C)(C)c1ccc(-n2cnc3c(N)ncnc32)cc1 [SKF-97263] | 0% | 0% | 11% | 11% | 6% | 0% | 15% | 10% | 0% | 0% | 0% | 11% | 32%
O=C(Nc1ccccc1F)NC1CCN(c2ccnc(Nc3ccc(F)cc3)n2)C1 (stereo not shown) [GSK1379722] | 28% | 0% | 6% | 21% | 14% | 2% | 28% | 0% | 0% | 6% | 0% | 38% | 0%
C[C@H]1CC[C@@H](C(=O)Nc2ccccc2)CN1c1cc(-c2ccc3c(N)n[nH]c3c2)nc(N)n1 [GSK2283293] | 28% | 13% | 0% | 4% | 10% | 0% | 16% | 2% | 0% | 0% | 0% | 0% | 51%
C[C@@H]1CCN(C(=O)CO)C[C@@H]1N(C)c1ncnc2[nH]ccc12 | 0% | 19% | 0% | 0% | 0% | 0% | 7% | 7% | 0% | 5% | 5% | 13% | 1%
OCCOCCn1ccc2ncnc(Nc3ccc(Oc4cccc(Cl)c4)c(Cl)c3)c21 | 0% | 0% | 0% | 0% | 0% | 0% | 0% | 0% | 0% | 0% | 0% | 0% | 0%
CC(C)(C)OC(=O)NC1CCCN(c2cc(-c3ccc4c(N)n[nH]c4c3)nc(N)n2)C1 (stereo not shown) [GSK2286096] | 12% | 10% | 0% | 0% | 1% | 2% | 20% | 0% | 0% | 0% | 0% | 47% | 0%
Nc1nc(-c2ccc3c(N)n[nH]c3c2)cc(N2CCCCC2)n1 [GSK2228768] | 0% | 0% | 0% | 0% | 0% | 1% | 0% | 0% | 0% | 0% | 0% | 19% | 0%
COc1ccc(NC(=O)Nc2ccc(C)c(-c3ccc(C(=O)Nc4ccncc4)cc3)c2)cc1 [GSK1398475] | 0% | 0% | 0% | 7% | 13% | 13% | 9% | 6% | 0% | 60% | 0% | 37% | 0%
Cc1ccc(NC(=O)c2cccc(C#N)c2)cc1-c1ccc(C(=O)Nc2ccncc2)cc1 [GSK1398463] | 3% | 14% | 0% | 11% | 24% | 9% | 64% | 12% | 0% | 47% | 9% | 48% | 26%
Cl.Fc1ccccc1COc1ccc(Nc2ncnc3ccc(-c4nnc(C(F)(F)F)o4)cc23)cc1Cl [GW424170] | 0% | 3% | 0% | 3% | 5% | 0% | 0% | 1% | 0% | 0% | 0% | 29% | 17%
NC(=O)c1sc(-n2cnc3ccccc32)cc1OCc1ccccc1F [GSK1024306] | 0% | 0% | 0% | 0% | 0% | 0% | 2% | 0% | 0% | 93.4% | 1% | 0% | 0%
Cn1ccc2ncnc(Nc3ccc(Oc4cccc(Cl)c4)c(Cl)c3)c21 | 34% | 0% | 14% | 17% | 0% | 0% | 11% | 30% | 0% | 17% | 22% | 40% | 8%
COc1ccc(NC(=O)c2ccc(-c3cc(-c4nnc(C)o4)ccc3C)cc2)cc1 [GW595885] | 34% | 16% | 7% | 0% | 16% | 0% | 34% | 2% | 0% | 97.7% | 33% | 17% | 0%
